From PubChem BioAssay AID777 (Sanford-Burnham Center for Chemical Genomics, 2007)
Screen size: about 96,000 compounds; about 19,000 (20%) were called active.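 The calls were made as follows: active = blocking of liver enzyme CYP2C9 beyond about 50% at 5 µM (limit read from the data); inactive = the rest.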 Only a sample is shown.

Each compound was assayed against Cytochrome P450 2C9 (Homo sapiens) (UniProt P11712) (assay: blockers of cytochrome P450 2C9 activity – biochemical, luminescence, ADME assay, primary screen (AID 777)). Conditions: CYP2C9 Supersomes, luciferin-H conversion, at 5 µM, hits give high values.
Chain of Cytochrome P450 2C9 (Homo sapiens) (P11712 whole entry, looked up): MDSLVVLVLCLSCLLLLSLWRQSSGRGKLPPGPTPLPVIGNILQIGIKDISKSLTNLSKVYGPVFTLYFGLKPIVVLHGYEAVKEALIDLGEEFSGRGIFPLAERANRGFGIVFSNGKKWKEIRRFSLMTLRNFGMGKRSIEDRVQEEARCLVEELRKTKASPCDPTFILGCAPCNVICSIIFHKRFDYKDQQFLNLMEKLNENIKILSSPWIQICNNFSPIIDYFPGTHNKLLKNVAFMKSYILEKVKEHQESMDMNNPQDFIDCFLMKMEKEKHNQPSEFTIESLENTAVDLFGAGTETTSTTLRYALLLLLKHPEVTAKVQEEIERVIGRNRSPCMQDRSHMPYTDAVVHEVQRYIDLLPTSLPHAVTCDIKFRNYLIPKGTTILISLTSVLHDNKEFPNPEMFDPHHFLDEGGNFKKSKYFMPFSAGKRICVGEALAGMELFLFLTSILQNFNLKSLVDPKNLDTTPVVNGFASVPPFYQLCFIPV

inhibition, inactive:
COc1ccccc1-c1n[nH]c2c1[C@H](C)CC[C@H]2C(C)C 36.5%
Cc1ccc(S(=O)(=O)c2c(COC(=O)c3cccc(Cl)c3)c(-c3ccccc3)nn2C)cc1 49.8%
CC(C)C(NC(=O)OCc1ccccc1)C(=O)OCC(=O)N1C(C)CCCC1C (centres undefined) 1.2%
COC(=O)c1ccc(/C=N\n2c(C)nnc2C)cc1 -3.4%
CN(C(=O)C1CCOC1)c1nnc(-c2cccnc2)s1 (centres undefined) 0.8%
COc1ccc(N2CCN(C3CC(=O)N(c4ccc5c(c4)OCCO5)C3=O)CC2)cc1 (centres undefined) -1%
CCOc1cccc(NC(=O)CC#N)c1 -19.3%
Cn1c(=O)cc(OCCCC(=O)N2CCN(c3ccccn3)CC2)c2ccccc21 30.3%
CCOC1CS(=O)(=O)CC1OCC (centres undefined) -5.4%
OC(COc1ccccc1)Cn1cc(Br)cn1 (centres undefined) 18.3%
CCC(C)(C(=O)NC1CCCCC1)N(C)C(=O)c1ccc2c(c1)OCO2 (centres undefined) -1.7%
O=C(NCc1ccc2c(c1)OCO2)c1ccc2c(c1)C(=O)N(CC1CCCO1)C2=O (centres undefined) 2.3%
CCOC(=O)CN1C(=O)C(O)(CC(=O)c2ccccn2)c2ccccc21 (centres undefined) 26%
O=C(NCc1ccco1)c1cnn2c(C(F)(F)F)cc(-c3ccco3)nc12 17.5%
O=C(CSc1nnc(-c2ccco2)n1CC1CCCO1)c1ccccc1 (centres undefined) -3.9%
COC(=O)c1ccc(Cc2ccccc2)o1 -29.6%
Cn1nnnc1SCC(=O)N1CCN(Cc2ccccc2)CC1 1.6%
O=C1CN(C(=O)COC(=O)C2CC(=O)N(Cc3ccco3)C2)c2ccccc2N1 (centres undefined) -13.2%
O=C(COc1ccccc1)N1CCc2ccccc2C1 39.9%
CSc1sc(C)cc1C1C(C#N)=C(N)N(c2cccnc2)C2=C1C(=O)CCC2 (centres undefined) 23%
C/C(=N/NC(=O)c1ccc(NC(=O)c2ccc(F)cc2)cc1)c1ccccc1 3.1%
CCOCCCNC(=O)C(NC(=O)c1ccc(=O)[nH]c1)c1ccc(Cl)cc1 (centres undefined) 2.5%
CCCn1c(O)c(CN2CCCC(C)C2)c(C)c(C#N)c1=O (centres undefined) 5.2%
Cn1c(=O)n(C)c2cc(C(=O)Nc3ccc4c(c3)OCO4)ccc21 -11.4%
COc1cc(/C=C2/C(=O)ON=C2C)ccc1OCc1ccccc1F -5.4%
CCOc1cc(S(=O)(=O)NC2CC(C)(C)NC(C)(C)C2)ccc1F -1.2%
Cc1cccc(C(=O)Nc2ccc(CC(=O)O)cc2)c1 -10.9%
Cc1noc(C)c1COC(=O)Cn1c(C)nc2ccccc21 10.7%
CCC(=O)Nc1ccc(S(=O)(=O)NCC2CCCO2)cc1 (centres undefined) -1.7%
O=C(Cn1c(=O)sc2ccccc21)Nc1ccc2c(c1)OCCO2 7%
O=C(NC1=NCCS1)c1ccc(Cl)s1 3.9%
CN(C)S(=O)(=O)c1ccc(NC(=O)COC(=O)c2n[nH]c3ccccc23)cc1 13.8%
COC(=O)c1sccc1-n1cccc1C(=O)C(=O)N1CCCCC1 7.3%
COc1ccc(NC(=O)Cn2nnc(C(=O)NCCc3ccc(OC)c(OC)c3)c2N)cc1 35.6%
COc1ccc(-c2noc(COc3ccc(Cl)c(C)c3)n2)cc1 11.2%
C#CCN1CC(C)/C(=N/O)CC1C (centres undefined) -28.8%
Cc1noc(C)c1C(=O)NC(C)c1ccc2c(c1)OCO2 (centres undefined) 32.6%
Cc1cccc(NC(=O)c2ccc(OCC(=O)NCc3ccccc3)cc2)c1C -9.9%
Cc1nnc(NC(=O)CSc2nc(C3CCCCC3)nc3ccccc23)s1 20.1%
CCCCN(C)Cc1c(C)[nH]c2ccc(Cl)cc2c1=O -10.7%

inhibition, active:
CCCCn1c(=S)[nH]c2cc(S(=O)(=O)N3CCCCC3)ccc21 64.3%
Cc1cccc(OCCCC(=O)Nc2ccc(S(=O)(=O)N3CCCC3)cc2)c1 65.2%
COc1cccc(NC(=O)C(C)Oc2ccccc2)c1 (centres undefined) 56.1%
CCCCc1nc(NCCN)c(C#N)c2c1CSC(C)(C)C2 53.6%
O=c1/c(=C/c2ccc(CNS(=O)(=O)c3ccccc3)o2)sc2n1CCN=2 71.2%
CCOc1ccccc1Oc1cn[nH]c1-c1ccc(OC)cc1O 98.2%
CCOC(=O)c1cc2sccc2n1Cc1ccc(C#N)cc1 96.7%
Cc1cc(C)c2c(-n3cccc3)c(C(=O)NNS(=O)(=O)c3ccc(F)cc3)sc2n1 98.1%
CC1=C(C)CC2C(=O)N(c3cccc4ccccc34)C(=O)C2C1 (centres undefined) 72.9%
